The results in this text go back to PubChem BioAssay AID652104 (National Center for Advancing Translational Sciences (NCATS), 2013).

The structures appear in SMILES notation. Hit rate of the full screen: of about 410,000 compounds, about 7,200 (1.8%) were called active. About 7% were inconclusive and are not listed. The call rests on the fitted dose curve; in most records, active means well fitted activation curve with a large enough effect; inconclusive means small, poorly fitted or top-dose-only effect, or another doubt; inactive means no such curve, though single readings can be large or run the other way. What follows is part of a selection rich in actives, with near analogues and random picks from the rest.
Potency means the concentration at half of the fitted maximal effect.

The assay is described as follows: qHTS of TDP-43 Inhibitors. Further: nearly all actives have a fitted effect of over 50% in size. On growth rescue (activation): % of control where 0% means no effect. Particulars: TDP-43 expressing yeast growth rescue, BacTiter-Glo, 24 h; series mostly up to 46.1 µM; growth rescue (activation): at the top concentration. In a few lines: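 Growth rescue of TDP-43-toxic yeast measured as ATP luminescence (BacTiter-Glo). Cells grown to mid-log in raffinose, induced in galactose at OD600=0.02, exposed to compound 24 hr at 30 deg C.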
With `CC(=O)c1ccc(N2CCN(CC(=O)Nc3ccccc3N3CCOCC3)CC2)cc1`, the growth rescue (activation) was -6.9% [at 9.22 µM] (inactive). On the same count and under the same terms, to `CC(C)c1ccc(NC(=O)c2ccc(Cn3nc(N4CCN(c5ccccc5)CC4)ccc3=O)o2)cc1` belongs 4.85% (inactive). As to `CCN(CCCNC(=O)c1ccc(Sc2ccc(C)cc2)c(NC(C)=O)c1)c1cccc(C)c1`, the “growth rescue (activation)” value is 14.4% (inactive). As for `Oc1ccc(-c2cccc(-c3ccc(O)cc3)c2)cc1`, the Potency was 6.31 µM (active). Consider `O=C(CSc1ccc(C(F)(F)F)cc1[N+](=O)[O-])NCCOc1ccccc1`, for which the “growth rescue (activation)” value is -13.2% (inactive).

`CC(C)(C)C1CCc2c(sc(NC(=O)c3ccccc3F)c2C(=O)N2CCCCC2)C1` (centres undefined): the “growth rescue (activation)” value was 0% (inactive).

As for `Cc1ccc(-c2ccc(CN3C(C(C)C)C(=O)N(Cc4cn(CCC5OCCO5)nn4)CCS3(=O)=O)cc2)cc1` (centres undefined), the Potency was 31.6 µM (active). Regarding `CCCCN(C)CCCNC(=O)CN1N=C(c2ccc(OC)cc2)CCC1=O`, the “growth rescue (activation)” value is -1.21% (inactive). Still for that read-out and setting: to `COc1cc(OC)c(NC(=O)N2CC3CCCN3c3ccccc32)cc1Cl` (centres undefined) belongs 18.7% (inactive). Take `CCOC(=O)c1cc2occc2n1CC(=O)NC1CCC(C)CC1` (centres undefined): the “growth rescue (activation)” value was -11.8% (inactive). The same measure, in the same setting: to `CCOC(=O)c1ccc(NC(=O)Cn2c(=O)cc(C)c3c(C)nn(-c4cccc(F)c4)c32)cc1` belongs -3.59% (inactive); to `CCOc1cc(/C=N/n2cnnc2)c(Br)cc1O`, -10.2% (inactive). Still for that read-out and setting: to `COc1ccc(N)c(C)c1` belongs 28% (inactive); to `O=C(c1cccc(Cl)c1)N1CCN(CCc2ccncc2)CC1`, -9.8% (inactive). Consider `O=[N+]([O-])c1ccc2c(c1)Nc1nc3ccccc3nc1N2`, for which the Potency is 22.4 µM (active).

`CC1CC(=O)Nc2ccccc2N1S(=O)(=O)c1cccs1` (centres undefined): the “growth rescue (activation)” value is -21.7% (inactive). Still for that read-out and setting: to `CC(C)c1ccc(OCC(=O)N(Cc2ccc(N(C)C)cc2)C2CCS(=O)(=O)C2)cc1` (centres undefined) belongs 11.6% (inactive); to `Cc1nc2nc(NCc3cccc(Br)c3)[nH]n2c(=O)c1Cc1ccccc1`, 12.5% (inactive). Same read-out and setting: to `Cc1cccc(C)c1NC(=O)CNC(=O)c1c(C)nn(-c2ccccc2)c1C` belongs 21.2% (inactive); to `O=C(NCc1cccnc1)C(=O)NCC(c1cccnc1)N1CCN(c2ccccc2)CC1` (centres undefined), 6.7% (inactive); to `CCc1ccc(NC(=O)c2nn(-c3ccc(C)cc3)c(=O)n(C)c2=O)cc1`, 19% [at 9.22 µM] (inactive).

Regarding `Cc1cccn2c(=O)c3cc(C(=O)NC(C)c4ccccc4)c(=N)n(CCCO)c3nc12` (centres undefined), the “growth rescue (activation)” value is -8.98% (inactive). On the same count and under the same terms, to `COc1ccc(C2=NN(C(=O)CSc3nnnn3C)C(c3ccco3)C2)cc1` (centres undefined) belongs 12.1% (inactive). Take `Nc1[nH]c(C(=O)c2ccccc2)c(-c2ccncc2)c1C(=O)NCc1cccc2ccccc12`: the “growth rescue (activation)” value is 12.8% (inactive). Turning to `CCCCOC(=O)/C(C#N)=C/c1ccc(-c2cccc(C(F)(F)F)c2)o1`, the “growth rescue (activation)” value was 24.7% (inactive). Regarding `CC(=O)Oc1ccc(-c2nc3c(C)cccc3c(=O)o2)cc1`, the Potency was 12.6 µM (active).

With `CC1Cc2ccccc2N1C(=O)CSc1nc2ccccc2o1` (centres undefined), the Potency is 12.6 µM (active). Consider `CCOC(=O)c1ccc2c(c1)N(Cc1cccc(OC)c1)C(=O)c1ccccc1S2(=O)=O`, for which the “growth rescue (activation)” value was 11.1% (inactive).

`Cc1cccc(C)c1NC(=O)C(Cl)C(=O)c1ccccc1` (centres undefined): the Potency was 3.98 µM (active).

`O=C(CSc1nccn1Cc1ccc(Cl)cc1)NCc1ccccc1`: the growth rescue (activation) is 9.99% [at 9.22 µM] (inactive). For the molecule `CCCCCc1ccc(-c2ccc(OCC)cc2)nc1`, the Potency is 12.6 µM (active). Regarding `COc1cc(CN(CC2CCCO2)C(=O)c2ccccc2F)cc(OC)c1OC` (centres undefined), the “growth rescue (activation)” value is 6.37% (inactive). Take `Cc1ccc(-n2cc3ccc([N+](=O)[O-])cc3n2)cc1`: the Potency was 15.8 µM (active). Regarding `COc1ccc(S(=O)(=O)Nc2cc3c(C(=O)OC(C)C)c(C)oc3c3ccccc23)cc1`, the “growth rescue (activation)” value was 14.5% (inactive). The same measure, in the same setting: to `O=C(Cn1cc(SCc2cccc(Cl)c2)c2ccccc21)N1CCCCC1` belongs 21.1% (inactive). As to `Cc1cc([N+](=O)[O-])c(N2CCC[C@@H]2C(=O)O)c([N+](=O)[O-])c1`, the “growth rescue (activation)” value is -26.4% (inactive). As to `CCN(CCCNC(=O)c1cc2c(=O)n(CC)c3ccccc3c2s1)Cc1ccccc1`, the “growth rescue (activation)” value is 2.18% (inactive).

Take `Cc1cc(C)cc(NC(=O)CCCc2nc(-c3ccccc3Cl)no2)c1`: the “growth rescue (activation)” value was 6.99% (inactive). In the case of `CS(=O)(=O)N(CC(O)Cn1c2ccccc2c2ccccc21)c1cccc2ccccc12` (centres undefined), the “growth rescue (activation)” value is -13.6% (inactive). On the same count and under the same terms, to `Cc1ccc(C)c(N2CCN(C(=O)C3CCC(CNS(=O)(=O)c4cccs4)CC3)CC2)c1` (centres undefined) belongs 1.45% (inactive); to `Cc1cccc2c(=O)cc(CSc3ccccc3NC(=O)C(C)C)[nH]c12`, -0.795% (inactive); to `Cc1ccc(OCCSc2nc(-c3cccs3)nc3cc(=O)[nH]n23)cc1Cl`, -4.89% (inactive). As for `COc1ccc2ncc3c(-c4ccc(C)c(C)c4)nn(CC(=O)NC4CCCC4)c3c2c1`, the “growth rescue (activation)” value is 16.1% (inactive).

As to `CCn1c(=O)c2cc(C(=O)Nc3cccc(C(C)=O)c3)sc2c2ccccc21`, the “growth rescue (activation)” value was 6.15% (inactive). On the same count and under the same terms, to `NS(=O)(=O)c1ccc(NC(=O)COc2ccc(S(=O)(=O)NC3CCCCC3)cc2)cc1` belongs 7.49% (inactive); to `Cc1cc(NC(=O)c2cccc(Cl)c2)ccc1-c1cc2ccccc2oc1=O`, 0% (inactive).

As to `CCc1cc2c(NC(Cc3ccccc3)C(=O)O)ncnc2s1` (centres undefined), the “growth rescue (activation)” value is 6.4% (inactive).

On to `Cc1nn(C(=O)c2c(F)cccc2F)c(C)c1S(=O)(=O)N1CCOCC1`, for which the “growth rescue (activation)” value is 21.3% (inactive).

Consider `COc1ccc(Cn2ccnc2SCC(=O)Nc2ccc3c(c2)OCO3)cc1`, for which the “growth rescue (activation)” value is 31.9% (inactive). On the same count and under the same terms, to `Cn1nccc1C(=O)NC1CCCc2c1cnn2-c1ccc(F)cc1F` (centres undefined) belongs 10.7% (inactive); to `Cc1ccc(NC(=O)c2sc3nc(N)c(C#N)cc3c2N)cc1`, 1.81% (inactive).

In the case of `Cc1ccc(C(=O)COC(=O)C(Cc2c[nH]c3ccccc23)NC(=O)c2ccc(Br)cc2)cc1` (centres undefined), the “growth rescue (activation)” value is -2.77% (inactive). Consider `O=C(c1ccc(N2CCOCC2)c([N+](=O)[O-])c1)N1CCN(c2ccccc2F)CC1`, for which the Potency was 14.1 µM (active).

Regarding `CC1CCCN(Cc2c(O)ccc3c(=O)c(Oc4ccc(C(C)(C)C)cc4)c(C(F)(F)F)oc23)C1` (centres undefined), the “growth rescue (activation)” value is 12.6% (inactive). For `COc1ccc(-c2noc(CSc3nnc(-c4ccccc4)n3-c3ccc(F)cc3)n2)c(OC)c1`, the “growth rescue (activation)” value is 14.2% (inactive).

Turning to `NC(=O)c1sc2nc3c(c(-c4ccccc4)c2c1N)CCC3`, the Potency is 28.2 µM (active).

Take `O=c1[nH]snc1-c1c(Cl)cccc1Cl`: the Potency was 17.8 µM (active). For `O=C(C1CCN(c2nnc(-n3cccc3)s2)CC1)N1CCc2ccccc2C1`, the Potency was 35.5 µM (active). As for `O=S(=O)(NCc1ccc(Cl)cc1Cl)c1cccs1`, the Potency is 8.91 µM (active).

For `COc1cccc(NC(=O)Cn2c(=O)cc(C)c3c(C)nn(-c4cccc(F)c4)c32)c1`, the “growth rescue (activation)” value is 3.17% (inactive). For the molecule `CC1CCN(c2oc(-c3ccccc3F)nc2C#N)CC1`, the Potency was 15.8 µM (active). Take `O=C(N/N=C/c1cccc(OCc2ccccc2)c1)c1ccc(Br)o1`: the Potency was 11.2 µM (active). For `CCOC(=O)CN1C(C(=O)c2ccccc2)=C(OC(=O)C(C)(C)C)c2ccccc2S1(=O)=O`, the “growth rescue (activation)” value is 18.4% (inactive). For the molecule `O=C1C2C3C=CC(C4CC34)C2C(=O)N1c1nccs1` (centres undefined), the “growth rescue (activation)” value is 21.6% (inactive).
